Screening data deposited in PubChem BioAssay by National Center for Advancing Translational Sciences (NCATS).
Giardia kill: Small Molecules that selectively kill Giardia lamblia: qHTS | Giardia lamblia trophozoite viability | 340,000 compounds, 0.15% hits | activity change, % at 7.66 µM, hits read low; in the data active = activity change below about -80%; inconclusive = between about -30% and that limit;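 also: parasites exposed to compound for two days anaerobically before the ATP read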
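ATP-content bioluminescence gauges trophozoite survival. Cells (100/well) receive compound and incubate anaerobically for 48 hrs at 37 deg C; detection reagent follows for 15-30 min at room temperature.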
PI4K2A inh: qHTS for small molecular inhibitors of PI4K2A; purified PI4K2A, ADP-Glo luminescence, 1 h; stronger effect = lower value; 420,000 compounds, 0.13% hits; activity change, negative = inhibition, % at 76.9 µM; Phosphatidylinositol 4-kinase type 2-alpha (Homo sapiens), Q9BTU6; AID 1346378, 2018; in the data active = activity change below about -50%; inconclusive = mostly about -30% to -49%
Target sequence (Q9BTU6 whole entry, looked up): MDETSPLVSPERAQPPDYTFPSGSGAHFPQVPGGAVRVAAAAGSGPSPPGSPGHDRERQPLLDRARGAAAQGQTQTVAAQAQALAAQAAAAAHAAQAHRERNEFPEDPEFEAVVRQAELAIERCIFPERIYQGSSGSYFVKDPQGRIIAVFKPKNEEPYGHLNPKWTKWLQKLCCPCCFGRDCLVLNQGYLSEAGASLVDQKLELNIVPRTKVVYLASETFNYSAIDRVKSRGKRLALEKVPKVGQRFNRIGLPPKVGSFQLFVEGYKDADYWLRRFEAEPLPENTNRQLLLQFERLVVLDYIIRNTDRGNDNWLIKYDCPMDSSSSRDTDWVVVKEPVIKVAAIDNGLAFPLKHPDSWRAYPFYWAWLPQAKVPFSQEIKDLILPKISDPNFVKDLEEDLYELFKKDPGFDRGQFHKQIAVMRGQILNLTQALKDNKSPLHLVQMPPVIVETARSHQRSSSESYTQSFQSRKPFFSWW
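PI4K2A activity was measured by ADP-Glo luminescence: enzyme (4 ug/mL stock) and phosphatidylinositol (1.2 mM stock) in Tris pH 7.5/MgCl2/EGTA/Triton X-100 buffer were reacted with ATP (300 microM stock) for one hour at ambient temperature.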
KB-V1 MDR tox: qHTS assay for MDR1-selective chemotherapeutics: Primary screen using the drug-selected MDR subline cells KB-V1; KB-V1 MDR cells viability, CellTiter-Glo, 72 h; 400,000 compounds, 3.4% hits; AID 1347076, 2019; Potency, µM (doses to about 46.1 µM), actives largely listed as cytotoxic; also: nearly all actives have a fitted effect of over 60% in size
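Compound-treated KB-V1 multidrug-resistant cells, 72 h, 37 degrees C; viability by CellTiter-Glo. Fitted qHTS curves give the values.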
Nrf2 block: Nrf2 qHTS screen for inhibitors. Potency, µM (titrated, usually from 46 µM), actives largely listed as inhibitors. A549 ARE-Fluc reporter, luciferase luminescence, 18-24 h. 360,000 compounds, 2.1% hits; also: nearly all actives have a fitted effect of over 60% in size
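Two sequential reads on A549 ARE_Fluc cells exposed to compound for 18-24 h: a CellTiter-Fluor fluorescence read for viability, then a luciferase luminescence read for Nrf2/ARE activity.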
A549 tox: Nrf2 qHTS screen for inhibitors: counterscreen for cytotoxicity; Potency, µM (titrated, usually from 46 µM), usual class: inhibitors; A549 ARE-Fluc cells, CellTiter-Fluor viability, 18-24 h; 390,000 compounds, 0.16% hits
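Cytotoxicity counterscreen: CellTiter-Fluor fluorescence was measured in A549 ARE_Fluc cells after 18-24 h of compound exposure in a concentration series. The subsequent BugLite luminescent read reports ARE-luciferase activity.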
KB-3-1 cytotox: qHTS assay for MDR1-selective chemotherapeutics: Primary screen using the parental adenocarcinoma cell KB-3-1 | KB-3-1 viability, CellTiter-Glo ATP luminescence, 72 h | Potency, µM (doses to about 46.1 µM), usual class: cytotoxic | 400,000 compounds, 1.4% hits; also: nearly all actives have a fitted effect of over 60% in size
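Multi-concentration cytotoxicity screen in KB-3-1 cells grown in DMEM lacking phenol red with 10% FBS. After 72 h at 37 °C with compound, ATP-dependent luminescence was recorded.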
Large screens that a line does not name were inactive. Sampled rows, rich in hits. Any-hit rate of the full collection: about 5.7%. Unless noted, calls follow the shape of the dose curve; as a rule, active = well fitted curve in the direction sought with a large enough effect; inconclusive = small, poorly fitted or top-dose-only effect, or another doubt; inactive = no such curve, though single readings can be large; an effect the other way counts as inactive or inconclusive.

CCCCOc1ccc(C(=O)NC2CCCCN(Cc3ccc(C)cc3)C2=O)cc1 (centres undefined)	none (no result: Giardia kill, KB-V1 MDR tox, Nrf2 block, A549 tox, KB-3-1 cytotox)
COc1cccc(C(=O)N(Cc2nc(-c3ccc(Cl)cc3)no2)C(C)C)c1OC	none (no result: Giardia kill)
CC(C)(C)C(=O)Cn1ncc(Br)c(Br)c1=O	Nrf2 block inconclusive, KB-3-1 cytotox 10.3µM
Nc1c2c(nc3ccccc13)CCCC2	none
Cc1cc(-c2nc3ccccc3o2)c2ccccc2n1	KB-V1 MDR tox 13µM
O=C(c1cnc(N2CCN(c3ncccn3)CC2)c2ccccc12)N1CCN(c2ccccn2)CC1	KB-V1 MDR tox 21µM, Nrf2 block inconclusive
O=C(Nc1nccs1)c1ccc(-c2cccc([N+](=O)[O-])c2)o1	Nrf2 block inconclusive
Cc1ccc(C)c(N(C(=O)c2nsc(Cl)c2Cl)C(C(=O)NC2CCCC2)c2ccc(O)cc2)c1 (centres undefined)	KB-V1 MDR tox inconclusive, Nrf2 block inconclusive, KB-3-1 cytotox 20.6µM
CC(C)C(=O)Nc1nnc(CSCc2ccccc2F)s1	KB-V1 MDR tox 18µM
COc1ccc(CCCC(=O)NCc2ccccc2)cc1C	KB-V1 MDR tox 6.5µM, KB-3-1 cytotox inconclusive
CC1=CSC2=NC(=O)/C(=C\c3cccn3-c3ccccc3)C(=N)N12	KB-V1 MDR tox inconclusive
O=C(OCC#CCSc1nnc(-c2ccccc2)o1)c1ccc(F)cc1	none (no result: Giardia kill, KB-V1 MDR tox, KB-3-1 cytotox)
COc1cccc2sc(Nc3nc4ccc(NC(C)=O)cc4s3)nc12	Nrf2 block inconclusive, KB-3-1 cytotox 16µM
CCCOc1ccc(C(=O)NNC(=S)NC(=O)c2cc(-c3ccc(Cl)cc3)nc3ccccc23)cc1	Nrf2 block 4.6µM
CCCCn1c(-c2csc(C(C)C)c2)n[nH]c1=S	Giardia kill inconclusive, KB-V1 MDR tox 23µM
O=C(Nc1ccc(N2CCN(C(=O)c3ccccc3)CC2)cc1)c1ccc2c(c1)OCCO2	Nrf2 block inconclusive (no result: KB-V1 MDR tox, KB-3-1 cytotox)
COc1ccc(CC(=O)OCC(=O)N2N=C(c3ccccc3)CC2c2ccc(OC)cc2)cc1 (centres undefined)	KB-V1 MDR tox 20.6µM
C[C@]12CCC(=O)C=C1[C@H](O)C[C@@H]1[C@@H]2[C@@H](O)C[C@@]2(C)[C@H]1CC[C@]2(O)C(=O)CO	none
O=C(Cc1c(Cl)cccc1Cl)OCc1ccccn1	none
Cc1cc(OCC(O)CNC(C)c2ccccc2)ccc1C(C)C (centres undefined)	KB-V1 MDR tox 16µM, KB-3-1 cytotox inconclusive
O=c1[nH]c(SCc2nc3c(cnn3-c3ccccc3)c(=O)[nH]2)nc2ccccc12	KB-V1 MDR tox inconclusive, KB-3-1 cytotox 2.06µM (no result: Nrf2 block)
Fc1ccc(/C=N/NC(=S)Nc2ccc(Cl)cc2Cl)cc1	KB-V1 MDR tox inconclusive, KB-3-1 cytotox 5.2µM
CC12CCC3c4ccc(O)cc4CCC3C1CCC2=O (centres undefined)	KB-V1 MDR tox inconclusive
Cc1nn(-c2ccccc2)c2c1C(O)CC(C)(C)C2 (centres undefined)	KB-V1 MDR tox inconclusive
CCCC(=O)N1CCN(c2ccc(NC(=O)c3ccc(OCC)c([N+](=O)[O-])c3)cc2)CC1	KB-V1 MDR tox 12µM
